From PubChem BioAssay
HP1b binding inh: blocks HP1-beta chromodomain binding to methylated histone tails. AID 540317. Potency, µM (top dose mostly 114 µM), usual class: inhibitors. AlphaScreen HP1-beta / biotin-H3K9me3 peptide binding. actives 0.56% (n = 390,000). P83916; further: nearly all actives have a fitted effect of over 70% in size
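HP1-beta protein (50 nM final) preincubated 30 min at room temperature with biotinylated H3(1-18)K9me3 peptide (50 nM) in PBS pH 7.4, 0.01% Tween-20, then compound added for 30 min. AlphaScreen streptavidin donor/nickel chelate acceptor beads (10 ug/mL final), 30 min dark, luminescence read.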
G9a block: blocks human histone lysine methyltransferase G9a; Q96KQ7; G9a H3K9 monomethylation, AlphaScreen, 2 h; Potency, µM (series often up to 102 µM), hits mostly inhibitors; actives 8.8% (n = 350,000); AID 504332; further: nearly all actives have a fitted effect of over 75% in size
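Methyltransferase reactions run at room temperature for 2 h (20 nM enzyme, 500 nM biotin-H3K9 peptide, 20 uM SAM) after a 15 min compound preincubation; product detected by AlphaScreen beads and anti-H3K9me1 antibody.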
L3MBTL1 block: L3MBTL1 (human) inhibition; AID 485360; Q9Y468; Potency, µM (top dose mostly 57.1 µM), usual class: inhibitors; AlphaScreen L3MBTL1–H3K9me1 peptide binding; actives 0.66% (n = 230,000); further: nearly all actives have a fitted effect of over 60% in size
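First, the protein-peptide complex forms for 30 min at room temperature (L3MBTL1 50 nM, biotinylated H3K9me1 peptide 75 nM). Next, compounds are pin-transferred and incubated 30 min. Finally, AlphaScreen beads are added and read after 30 min.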
BAZ2B inh: BAZ2B (human) inhibition; Q9UIF8; actives 4.4% (n = 360,000); AID 504333; AlphaScreen BAZ2B-H3K14Ac peptide displacement; Potency, µM (highest dose often 114 µM), actives largely listed as inhibitors; further: nearly all actives have a fitted effect of over 60% in size
Target sequence (Q9UIF8 whole entry, looked up): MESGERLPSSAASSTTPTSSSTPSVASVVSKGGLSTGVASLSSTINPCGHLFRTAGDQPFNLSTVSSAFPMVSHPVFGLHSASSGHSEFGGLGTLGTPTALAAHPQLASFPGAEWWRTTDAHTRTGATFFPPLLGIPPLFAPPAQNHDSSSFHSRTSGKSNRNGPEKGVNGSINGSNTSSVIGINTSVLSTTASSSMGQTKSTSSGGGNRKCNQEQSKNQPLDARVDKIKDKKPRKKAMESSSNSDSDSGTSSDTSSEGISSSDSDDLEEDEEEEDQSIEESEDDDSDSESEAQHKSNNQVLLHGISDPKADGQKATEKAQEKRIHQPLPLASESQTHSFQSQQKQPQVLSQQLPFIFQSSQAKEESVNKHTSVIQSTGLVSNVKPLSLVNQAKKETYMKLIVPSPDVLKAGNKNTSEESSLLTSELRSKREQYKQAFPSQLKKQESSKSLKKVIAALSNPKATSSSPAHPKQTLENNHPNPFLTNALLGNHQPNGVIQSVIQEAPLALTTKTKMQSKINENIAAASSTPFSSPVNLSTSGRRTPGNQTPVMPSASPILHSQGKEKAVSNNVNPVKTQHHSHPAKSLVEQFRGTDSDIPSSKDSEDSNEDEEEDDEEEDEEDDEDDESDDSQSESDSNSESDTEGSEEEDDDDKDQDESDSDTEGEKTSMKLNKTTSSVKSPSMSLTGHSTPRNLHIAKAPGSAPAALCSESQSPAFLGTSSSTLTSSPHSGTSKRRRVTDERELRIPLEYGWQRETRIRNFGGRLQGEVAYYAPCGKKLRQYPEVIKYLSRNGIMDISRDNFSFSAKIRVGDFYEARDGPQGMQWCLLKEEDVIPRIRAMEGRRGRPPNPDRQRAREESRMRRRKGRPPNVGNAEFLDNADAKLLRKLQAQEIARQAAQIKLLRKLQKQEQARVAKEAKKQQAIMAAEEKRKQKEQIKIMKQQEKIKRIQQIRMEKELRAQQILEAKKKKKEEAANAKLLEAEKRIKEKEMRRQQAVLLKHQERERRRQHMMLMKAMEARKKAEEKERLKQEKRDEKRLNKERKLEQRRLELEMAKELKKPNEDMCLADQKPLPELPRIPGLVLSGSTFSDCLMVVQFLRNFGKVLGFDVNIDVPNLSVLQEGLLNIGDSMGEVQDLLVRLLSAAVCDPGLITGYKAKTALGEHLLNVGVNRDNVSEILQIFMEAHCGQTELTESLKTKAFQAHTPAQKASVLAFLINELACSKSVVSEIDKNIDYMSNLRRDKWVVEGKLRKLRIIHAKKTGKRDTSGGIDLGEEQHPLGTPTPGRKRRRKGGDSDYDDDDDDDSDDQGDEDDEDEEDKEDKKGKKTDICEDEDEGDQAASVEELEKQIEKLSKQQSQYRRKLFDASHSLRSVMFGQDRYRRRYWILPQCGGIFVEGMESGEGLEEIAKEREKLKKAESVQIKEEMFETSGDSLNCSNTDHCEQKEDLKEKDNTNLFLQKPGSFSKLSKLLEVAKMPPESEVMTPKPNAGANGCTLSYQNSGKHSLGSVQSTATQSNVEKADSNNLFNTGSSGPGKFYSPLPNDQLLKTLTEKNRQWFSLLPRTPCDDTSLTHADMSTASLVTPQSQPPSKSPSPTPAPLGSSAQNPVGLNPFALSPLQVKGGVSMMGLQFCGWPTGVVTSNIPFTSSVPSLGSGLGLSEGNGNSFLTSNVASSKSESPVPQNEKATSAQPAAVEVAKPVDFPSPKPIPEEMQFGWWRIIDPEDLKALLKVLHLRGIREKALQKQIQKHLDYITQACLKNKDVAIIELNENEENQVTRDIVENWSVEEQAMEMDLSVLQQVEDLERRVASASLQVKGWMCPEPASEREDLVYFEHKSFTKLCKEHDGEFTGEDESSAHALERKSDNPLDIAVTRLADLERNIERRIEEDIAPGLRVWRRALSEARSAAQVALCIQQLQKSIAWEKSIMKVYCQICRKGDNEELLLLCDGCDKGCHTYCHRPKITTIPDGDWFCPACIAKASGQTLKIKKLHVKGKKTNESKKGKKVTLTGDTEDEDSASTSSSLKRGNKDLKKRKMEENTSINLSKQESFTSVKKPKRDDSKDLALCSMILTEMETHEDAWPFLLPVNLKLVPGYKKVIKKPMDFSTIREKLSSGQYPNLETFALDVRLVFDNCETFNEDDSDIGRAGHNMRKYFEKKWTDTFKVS
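Inhibition is scored as reduced AlphaScreen emission. The BAZ2B/b-H3(5-23)K14Ac complex (50 nM each) in PBS pH 7.4, 0.01% Tween-20 meets compound (up to 110 uM) for 30 min at RT before bead addition.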
JMJD2A Tudor: JMJD2A Tudor domain (human) inhibition | AlphaScreen JMJD2A-Tudor / H3K4me3 peptide binding | Potency, µM (series often up to 114 µM), most hits filed as inhibitors | actives 4.4% (n = 390,000); further: nearly all actives have a fitted effect of over 50% in size
Of the large screens only hits and unclear results are named; the others gave an inactive call; ! = not confirmed by another sample. Shown are actives, neighbours in structure and some others; about 11% of the full set was active somewhere. The call rests on the fitted dose curve; in most records, active means well fitted inhibition curve with a large enough effect; inconclusive means small, poorly fitted or top-dose-only effect; inactive means no such curve, though single readings can be large or run the other way.

O=C(c1ccc([N+](=O)[O-])cc1)N1CCN(Cc2ccccc2)CC1	none
Cc1ccc(NC(=O)CN2C(=O)NC3(CCCCCCC3)C2=O)cc1C	G9a block 1.26µM
CN(CC(=O)Nc1ccc(Cl)c(C(F)(F)F)c1)C(=O)CCN1C(=O)C2CC=CCC2C1=O (centres undefined)	none
O=C(CSc1cn[nH]n1)Nc1ccccc1C(=O)O	G9a block 7.9µM, JMJD2A Tudor 79µM (no result: L3MBTL1 block)
NS(=O)(=O)c1ccc(NC(=S)N2CCN(c3cccc(Cl)c3)CC2)cc1	G9a block 8.9µM
Brc1cccc(OCCCCN2CCCCC2)c1	HP1b binding inh inconclusive, G9a block 7.08µM, BAZ2B inh inconclusive, JMJD2A Tudor 50.1µM
CCCC(=O)NCc1nc2cccnc2n1Cc1ccc(F)cc1	none (no result: L3MBTL1 block)
Cc1ccc(C(=O)O)cc1-c1ccc(/C=C2/NC(=O)N(c3ccccc3)C2=O)o1	HP1b binding inh inconclusive, G9a block 10µM, BAZ2B inh 31.6µM, JMJD2A Tudor 50.1µM (no result: L3MBTL1 block)
COc1ccc(NC(=O)c2ccc3[nH]c(C)cc(=O)c3c2)cc1	none (no result: L3MBTL1 block)
Cc1ccsc1/C=N/N1CCOCC1	none
O=C(CCNc1ccc(Cc2ccncc2)cc1)c1cccc([N+](=O)[O-])c1	HP1b binding inh inconclusive, G9a block 8.9µM, BAZ2B inh 25µM, JMJD2A Tudor 45µM
CCNc1sc(C(=O)c2cccs2)c(N)c1-c1nc2ccccc2s1	G9a block 10µM, L3MBTL1 block inconclusive, BAZ2B inh inconclusive, JMJD2A Tudor inconclusive
COc1ccc(C(=O)CCN2CCC(C)CC2)cc1	G9a block 15.8µM (no result: L3MBTL1 block)
CCOc1ccccc1Nc1nnc(-c2cc3cc(Cl)ccc3oc2=O)s1	none (no result: L3MBTL1 block)
CCOC(=O)c1ccc(CC(=O)c2ccc(O)cc2O)o1	G9a block 22µM (no result: L3MBTL1 block)
Cc1ccccc1-c1cncnc1NCc1cccs1	none (no result: HP1b binding inh, L3MBTL1 block, BAZ2B inh, JMJD2A Tudor)
CCN1CCN(c2ccc(S(=O)(=O)N3CCOCC3)cc2NC(=O)/C=C/c2ccc(C)cc2)CC1	none
COc1cccc(N2CCN(C(=O)c3cc(-c4ccc(F)cc4)[nH]c3C)CC2)c1	HP1b binding inh inconclusive, G9a block inconclusive, JMJD2A Tudor inconclusive (no result: L3MBTL1 block)
Cc1ccc(S(=O)(=O)N/N=C\c2ccc(Cl)c([N+](=O)[O-])c2)cc1	G9a block 7.9µM, BAZ2B inh inconclusive, JMJD2A Tudor inconclusive
Cc1ccc(N2CCN(c3ccc(NC(=O)CCC(=O)O)cc3)CC2)cc1	G9a block inconclusive
N#Cc1c(NC(=O)CSc2ncccn2)oc(-c2ccccc2)c1-c1ccccc1	none (no result: G9a block, L3MBTL1 block, BAZ2B inh)
CCOC(=O)c1c(/N=C/c2ccc(OC)cc2O)sc2c1CCN(C)C2	HP1b binding inh inconclusive, L3MBTL1 block 25µM, BAZ2B inh 40µM, JMJD2A Tudor 45µM (no result: G9a block)
O=c1/c(=C/c2ccc(O)cc2)sc2nc3cc(Br)cnc3n12	G9a block 10µM (no result: HP1b binding inh, JMJD2A Tudor)
CCc1cc(=S)n2c([nH]c3ccccc32)c1C#N	HP1b binding inh 40µM, G9a block 4µM, BAZ2B inh 79µM, JMJD2A Tudor 20µM (no result: L3MBTL1 block)
COc1cc(Br)cc(CN2CCN(C/C=C/c3ccccc3)CC2)c1O	G9a block 39.8µM, BAZ2B inh 39.8µM, JMJD2A Tudor inconclusive
CC(Cc1ccccc1)NC(=O)c1cc([N+](=O)[O-])ccc1Cl (centres undefined)	none
CN(CCO)c1nc(N)c2c(N)nc3c(c2c1C#N)CC(=O)N3Cc1cccs1	G9a block inconclusive
O=C(Nc1ccc([N+](=O)[O-])cc1Cl)c1cc(Cl)ccc1O	G9a block 7.9µM!, JMJD2A Tudor inconclusive
CC(=O)NS(=O)(=O)c1ccc(NS(=O)(=O)c2ccc3ccccc3c2)cc1	G9a block inconclusive (no result: L3MBTL1 block)
O=[N+]([O-])c1ccc(-c2nc(Nc3cccc(O)c3)c3ccccc3n2)cc1	none (no result: L3MBTL1 block)
Cc1noc(C)c1NC(=O)N(C)C[C@@H]1Oc2ccc(NC(=O)C3CCCCC3)cc2C(=O)N([C@@H](C)CO)C[C@H]1C	none (no result: G9a block, BAZ2B inh)
O=C(COC(=O)c1cccnc1Cl)NCCCc1ccccc1	none
O=S(=O)(NCc1ccccc1)c1ccc(Cl)cc1	none (no result: L3MBTL1 block)
COc1ccc(C(=O)[C@H]2[C@H]3C(=O)N(c4ccc(C)cc4)C(=O)[C@H]3C3C=CC=NN32)cc1 (some centres undefined)	BAZ2B inh 39.8µM (no result: G9a block, L3MBTL1 block)
CCOC(=O)c1c(CN2CCN(C)CC2)n(C)c2cc(Br)c(OC)cc12	none
O=C(O)CCn1nnc(-c2cccs2)n1	G9a block inconclusive, BAZ2B inh 79µM
